In article PMC5540273 (PLoS ONE, 2017):

Columns and labels:
Details in all cases: concentration: 1 μM, replicates: in singlicate; n = 1
PIM1 = system: PIM1
PIM2 = system: PIM2
PIM3 = system: PIM3
PIP5K1A = system: PIP5K1A
PIP5K1C = system: PIP5K1C
PIP5K2B = system: PIP5K2B
PIP5K2C = system: T1, PIP5K2C
T1 construct: gene PIP4K2C

PKAC-alpha = system: T2, PKAC-alpha
T2 construct: gene PRKACA

PKAC-beta = system: T3, PKAC-beta
T3 construct: gene PRKACB

PKMYT1 = system: PKMYT1
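Also: KINOMEscan kinase panel screen.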

O=c1cc(N2CCOCC2)nc2n(Cc3cccc(Cl)c3Cl)ccn12 [GSK2286295]
%Inh (PIM1): 4%
%Inh (PIM2): 0%
%Inh (PIM3): 5%
%Inh (PIP5K1A): 0%
%Inh (PIP5K1C): 16%
%Inh (PIP5K2B): 2%
%Inh (PIP5K2C): 0%
%Inh (PKAC-alpha): 16%
%Inh (PKAC-beta): 5%
%Inh (PKMYT1): 2%

Cn1ccc2ncnc(Oc3cccc(C(=O)Nc4ccccc4)c3)c21
%Inh (PIM1): 1%
%Inh (PIM2): 0%
%Inh (PIM3): 14%
%Inh (PIP5K1A): 0%
%Inh (PIP5K1C): 0%
%Inh (PIP5K2B): 17%
%Inh (PIP5K2C): 8%
%Inh (PKAC-alpha): 8%
%Inh (PKAC-beta): 0%
%Inh (PKMYT1): 16%

Nc1nc(-c2nccs2)c(-c2ccnc3ccccc23)s1 [GW693542]
%Inh (PIM1): 9%
%Inh (PIM2): 0%
%Inh (PIM3): 0%
%Inh (PIP5K1A): 0%
%Inh (PIP5K1C): 45%
%Inh (PIP5K2B): 0%
%Inh (PIP5K2C): 28%
%Inh (PKAC-alpha): 0%
%Inh (PKAC-beta): 13%
%Inh (PKMYT1): 0%

Fc1cc(Cl)ccc1Nc1ccnc2cc(-c3ccc(CN4CCCCC4)o3)ccc12 [GW560116]
%Inh (PIM1): 13%
%Inh (PIM2): 0%
%Inh (PIM3): 0%
%Inh (PIP5K1A): 0%
%Inh (PIP5K1C): 57%
%Inh (PIP5K2B): 5%
%Inh (PIP5K2C): 71%
%Inh (PKAC-alpha): 100%
%Inh (PKAC-beta): 0%
%Inh (PKMYT1): 0%

Cc1ccc(NC(=O)Nc2cccc(Cl)c2)cc1-c1ccc(C(=O)Nc2ccncc2)cc1 [GSK1398468]
%Inh (PIM1): 15%
%Inh (PIM2): 0%
%Inh (PIM3): 0%
%Inh (PIP5K1A): 0%
%Inh (PIP5K1C): 33%
%Inh (PIP5K2B): 0%
%Inh (PIP5K2C): 28%
%Inh (PKAC-alpha): 0%
%Inh (PKAC-beta): 4%
%Inh (PKMYT1): 0%

COc1cc2ncnc(Nc3ccc4nc(-c5ccccc5)[nH]c4c3)c2cc1OC.Cl [GW282450]
%Inh (PIM1): 0%
%Inh (PIM2): 0%
%Inh (PIM3): 0%
%Inh (PIP5K1A): 6%
%Inh (PIP5K1C): 54%
%Inh (PIP5K2B): 3%
%Inh (PIP5K2C): 11%
%Inh (PKAC-alpha): 6%
%Inh (PKAC-beta): 0%
%Inh (PKMYT1): 10%

O=C(Nc1n[nH]c2cc(-c3cccc(F)c3F)ccc12)C1CC1 [SB-733894]
%Inh (PIM1): 8%
%Inh (PIM2): 0%
%Inh (PIM3): 32%
%Inh (PIP5K1A): 0%
%Inh (PIP5K1C): 0%
%Inh (PIP5K2B): 0%
%Inh (PIP5K2C): 0%
%Inh (PKAC-alpha): 0%
%Inh (PKAC-beta): 0%
%Inh (PKMYT1): 40%

CCCc1ccc(S(=O)(=O)NC2CCN(c3ccnc(Nc4ccc(F)cc4)n3)C2)cc1 (centres unmarked) [GSK1379715]
%Inh (PIM1): 0%
%Inh (PIM2): 0%
%Inh (PIM3): 0%
%Inh (PIP5K1A): 19%
%Inh (PIP5K1C): 42%
%Inh (PIP5K2B): 10%
%Inh (PIP5K2C): 47%
%Inh (PKAC-alpha): 81%
%Inh (PKAC-beta): 0%
%Inh (PKMYT1): 12%

CC(C)(C)c1ccc(C(=O)Nc2cn3cc(Cl)ccc3n2)cc1
%Inh (PIM1): 0%
%Inh (PIM2): 13%
%Inh (PIM3): 0%
%Inh (PIP5K1A): 0%
%Inh (PIP5K1C): 44%
%Inh (PIP5K2B): 0%
%Inh (PIP5K2C): 48%
%Inh (PKAC-alpha): 8%
%Inh (PKAC-beta): 0%
%Inh (PKMYT1): 0%

COc1cccc(NC(=O)NC2CCN(c3ccnc(Nc4ccc(F)cc4)n3)C2)c1 (centres unmarked) [GSK1379721]
%Inh (PIM1): 9%
%Inh (PIM2): 0%
%Inh (PIM3): 0%
%Inh (PIP5K1A): 38%
%Inh (PIP5K1C): 59%
%Inh (PIP5K2B): 0%
%Inh (PIP5K2C): 0%
%Inh (PKAC-alpha): 0%
%Inh (PKAC-beta): 0%
%Inh (PKMYT1): 0%

Clc1cc(Cl)cc(Nc2ccnc(Nc3cc(Cl)cc(Cl)c3)n2)c1 [GSK175726]
%Inh (PIM1): 20%
%Inh (PIM2): 0%
%Inh (PIM3): 0%
%Inh (PIP5K1A): 9%
%Inh (PIP5K1C): 39%
%Inh (PIP5K2B): 7%
%Inh (PIP5K2C): 26%
%Inh (PKAC-alpha): 10%
%Inh (PKAC-beta): 0%
%Inh (PKMYT1): 8%

COc1ccc(C2=C(Nc3cccc(C(=O)O)c3)C(=O)NC2=O)cc1 [SB-390765]
%Inh (PIM1): 5%
%Inh (PIM2): 6%
%Inh (PIM3): 11%
%Inh (PIP5K1A): 13%
%Inh (PIP5K1C): 4%
%Inh (PIP5K2B): 16%
%Inh (PIP5K2C): 0%
%Inh (PKAC-alpha): 12%
%Inh (PKAC-beta): 25%
%Inh (PKMYT1): 0%

COc1cc(Nc2nccc(N3CCC(NC(=O)Nc4cc(C)ccc4C)C3)n2)cc(OC)c1OC (centres unmarked) [GSK1379762]
%Inh (PIM1): 0%
%Inh (PIM2): 0%
%Inh (PIM3): 0%
%Inh (PIP5K1A): 0%
%Inh (PIP5K1C): 21%
%Inh (PIP5K2B): 16%
%Inh (PIP5K2C): 70%
%Inh (PKAC-alpha): 5%
%Inh (PKAC-beta): 0%
%Inh (PKMYT1): 0%

Cc1cccc(-c2nc(Nc3cccc(C(N)=O)c3)c3ccccc3n2)n1 [GW876019]
%Inh (PIM1): 3%
%Inh (PIM2): 9%
%Inh (PIM3): 4%
%Inh (PIP5K1A): 12%
%Inh (PIP5K1C): 50%
%Inh (PIP5K2B): 0%
%Inh (PIP5K2C): 50%
%Inh (PKAC-alpha): 0%
%Inh (PKAC-beta): 36%
%Inh (PKMYT1): 32%

CN(C)CCN(C)C(=O)c1cc(-c2ccncc2)c(-c2ccc(Cl)c(O)c2)o1.Cl.Cl [SB-710397]
%Inh (PIM1): 0%
%Inh (PIM2): 0%
%Inh (PIM3): 0%
%Inh (PIP5K1A): 1%
%Inh (PIP5K1C): 67%
%Inh (PIP5K2B): 8%
%Inh (PIP5K2C): 42%
%Inh (PKAC-alpha): 9%
%Inh (PKAC-beta): 0%
%Inh (PKMYT1): 0%

Cc1ccccc1-n1cnc2c(N)ncnc21 [SKF-97510]
%Inh (PIM1): 0%
%Inh (PIM2): 0%
%Inh (PIM3): 2%
%Inh (PIP5K1A): 0%
%Inh (PIP5K1C): 0%
%Inh (PIP5K2B): 0%
%Inh (PIP5K2C): 0%
%Inh (PKAC-alpha): 10%
%Inh (PKAC-beta): 0%
%Inh (PKMYT1): 0%

O=C(Nc1n[nH]c2nc(-c3nccs3)c(Br)cc12)C1CCCC1 [SB-742609]
%Inh (PIM1): 0%
%Inh (PIM2): 0%
%Inh (PIM3): 0%
%Inh (PIP5K1A): 0%
%Inh (PIP5K1C): 36%
%Inh (PIP5K2B): 0%
%Inh (PIP5K2C): 0%
%Inh (PKAC-alpha): 0%
%Inh (PKAC-beta): 0%
%Inh (PKMYT1): 14%
